From PubChem BioAssay AID540259 (Broad Institute, 2011)
Measured potencies and affinities stand elsewhere. Values without a mark were called inactive.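 Rule for the calls: active = cell killing, meaning signal decrease, with fitted half-maximal dose at or below ten times the top valid tested dose; inconclusive = poor fit, or flat curve with 30 to 70% signal loss; inactive = the rest.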

experiment: ATP-based viability loss in HeLa cells – cell-based, CellTiter-Glo luminescence, cherry-pick samples, cytotoxicity control for MITF activator project, dose response (AID 540259); details: 24 h; series mostly up to 35 µM; activity change, negative = cytotoxicity: at the top concentration;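 note: 0% = DMSO neutral control and -100% = mitoxantrone positive control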

Structure (SMILES)	activity change, negative = cytotoxicity [%]
CCC(C)c1ccc(NC(=O)Nc2cccnc2)cc1 (centres undefined)	25
Nc1c(C(=O)C2CC2)sc2nc3c(cc12)CCC3	-0.641
Cc1ccc(-n2nnc3ccccc3c2=O)cc1C	-4.59
c1ccc(COc2ccc(-c3csnn3)cc2)cc1	2.43
Cc1ccc(Nc2ncc3c(n2)CC(C)(C)CC3=O)cc1	0.285
Nc1ccc(Oc2cc(N)cc(Oc3ccccc3)c2)cc1	9.55
FC(F)(F)c1cnc(-c2cnc(-c3cccnc3)nc2)c(Cl)c1	12.4
COc1ccc(/C(C)=N/Nc2nncc3ccccc23)cc1	-7.02
CC1CCc2sc(C(=O)Nc3ccc(C(N)=O)cc3)cc2C1 (centres undefined)	10.9
COc1ccccc1C(=O)NCC(=O)Nc1ccc2c(c1)CCC2	13.6
CCCCSc1nsc(NC(C)=O)n1	3.89
Clc1ccc(C#Cc2cccnc2)cc1	8.41
Clc1ccc(SCc2cn3ccccc3n2)cc1	7.64
CCCn1nnc(NC(=O)c2ccc(-c3ccccc3)cc2)n1	18.3
